The first experiment relates to Inhibin beta A chain (activin A). Description: small molecules binding activin A – biochemical, small-molecule microarray, 635 nm fluorescence scan, primary screen (AID 1107).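 Further: mouse activin A protein probed at 4.33 µg/mL on printed slides; score merges bound-protein fluorescence near 667 nm with spot signal-to-noise.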 The note with it: INHBA, higher = more signal.
`CCOC(=O)c1cn(C[C@H](Cc2ccccc2)NC(=O)N[C@H](CO)CCc2oc(C(C)=O)c(C(=O)OC)c2C(=O)OC)nn1` showed a composite z-score of -0.0083.

As to `NCCCCCCNC(=O)[C@@H]1C[C@@H]2C(=O)N3CCC[C@H]3C(=O)N2[C@@H]1c1cccc(OCCO)c1`, the composite z-score amounted to 1.01.

`COCCOC(=O)N1C(=O)[C@@]2(c3cc(C#CCCO)ccc31)[C@H](C(N)=O)[C@H]1C(=O)O[C@H](c3ccccc3)[C@H](c3ccccc3)N1[C@@H]2c1ccccc1OCCO` displayed a composite z-score of 0.042.

A further experiment relates to Human papillomavirus type 1a protein E7 (residues 44-93). Description: small molecules binding HPV E7 44-93 – biochemical, small-molecule microarray, residues 44-93, 635 nm fluorescence, primary screen (AID 1108).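 Further: E7 fragment applied at 1 µg/mL in TBST for 1 h at 4 C; score combines spot fluorescence with its signal to noise ratio.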 The note with it: fluorescence 635 nm, higher = more signal.
Regarding `CC(C)(C)N1CC=CC23O[C@@H]4/C=C\CCCOC(=O)C4[C@H]2C(=O)N(CCCO)[C@@H]3C1=O` (some centres undefined), the composite z-score is -0.751.

Regarding `Cc1ccc(S[C@]2(C(=O)NCCCN(C)C)CC(=O)N(C3Cc4ccccc4C3)[C@@H]2c2ccc(CO)cc2I)cc1`, the composite z-score was 0.257.

For the compound `CCOc1cc(C(O)C2C=CC3C(=O)N(c4ccccc4)C(=O)C3N2Nc2ccccc2F)ccc1O` (centres undefined), the composite z-score came to 0.357.

Compound `Cc1ccc(F)cc1S(=O)(=O)N[C@H]1CCN(Cc2ccc(OC(C)C)cc2)C1` gave a composite z-score of 1.34.

The compound `COC(=O)C(CC#Cc1ccc2c(c1)[C@]1(C(=O)N2)[C@H](c2ccc(OCCO)cc2)N2[C@H](c3ccccc3)[C@H](c3ccccc3)OC(=O)[C@H]2[C@@H]1C(=O)N1CCCCCCC1)C(=O)OC` displayed a composite z-score of 1.32.

In turn, `[N-]=[N+]=Nc1ccccc1C[C@]1(C(=O)N2CCOCC2)N=C(c2ccc(OCCCO)cc2)O[C@H]1c1ccccc1N=[N+]=[N-]` returned a composite z-score of 1.29.

`O=C(NC1CC1)[C@@H]1c2ccccc2C(=O)N(Cc2ccc(OC(F)(F)F)cc2)[C@H]1c1ccc(CO)cc1` came in with a composite z-score of 1.13.

`CN(C)CCCC[C@@H]1NC(=O)[C@H]2C[C@@H](C(=O)O)[C@@H](c3ccc(O)cc3)N2C1=O` displayed a composite z-score of 1.55.

Compound `CO[C@H]1O[C@H](CO)[C@@H](OC(=O)Nc2ccccc2)[C@H](OC(=O)Nc2ccccc2)[C@H]1OC(=O)Nc1ccccc1` registered a composite z-score of 1.5.

`[N-]=[N+]=NCc1ccccc1[C@@H]1OC(c2ccc(OCCCO)cc2)=N[C@]1(Cc1ccccc1N=[N+]=[N-])C(=O)O` returned a composite z-score of 0.98.

`CC(C)=CCCC(C)=CC(O)C1C=CC2C(=O)NC(=O)C2N1Nc1ccc(Cl)cc1Cl` (centres undefined) displayed a composite z-score of 1.36.

As to `CC(C)C(=C=CC[C@H](O)c1ccccc1OCCO)C[C@H](O)c1cc(Cl)cc(Cl)c1O`, the composite z-score came to 1.46.

Take `COc1ccc(C(=O)Nc2ccc3c(c2)[C@@]2(O[C@H](CCO)[C@@H]([Si](C)(C)c4ccc(OC)cc4)[C@@H]2C)C(=O)N3Cc2ccccc2)cc1`: the composite z-score was found to be 1.28.

Compound `CC(C)(C)OC(=O)CC[C@@]1(C(=O)NCCN2CCOCC2)N=C(c2ccc(OCCCO)cc2)O[C@@H]1c1ccccc1CN=[N+]=[N-]` gave a composite z-score of 1.02.

As for `CC(C)C(CO)N1C(=O)[C@@H]2C3C(=O)OCCC/C=C\[C@H]3OC23C=CCN(Cc2ccccc2)C(=O)[C@@H]13` (some centres undefined), the composite z-score was -1.78.

In turn, `COC(=O)C(CC#Cc1ccc2c(c1)[C@]1(C(=O)N2)[C@H](C(=O)N2CCc3cc(OC)c(OC)cc3C2)[C@H]2C(=O)O[C@H](c3ccccc3)[C@H](c3ccccc3)N2[C@@H]1c1ccccc1OCCO)C(=O)OC` returned a composite z-score of -0.099.

Compound `CC(C)=CCCC=C(C)C(O)C1C=CC2C(=O)N(c3ccccc3)C(=O)C2N1Nc1ccc(C#N)cc1` (centres undefined) registered a composite z-score of 1.4.

As for `C=CCC(OC(C)=O)[C@@H]1[C@@H](N(Cc2cccc3ccccc23)C(=O)Cc2ccc(OC)cc2)c2cc(OCCCO)ccc2N1C(=O)Cc1ccc2ccccc2c1` (some centres undefined), the composite z-score was found to be 0.415.

On to `CN1C(=O)C2C=CC(C(O)c3ccc(-c4ccccc4)s3)N(NC(=O)OC(C)(C)C)C2C1=O` (centres undefined), for which the composite z-score is 0.399.

The compound `COC(=O)[C@@]1(Cc2ccccc2)N=C(c2ccc(OCCCO)cc2)O[C@H]1c1ccccc1CN=[N+]=[N-]` yielded a composite z-score of 1.36.

Compound `COc1ccc([Si](C)(C)[C@H]2[C@H](CC(=O)N3Cc4ccccc4C[C@H]3CO)O[C@@]3(C(=O)N(C)c4ccccc43)[C@@H]2C)cc1` had a composite z-score of 1.42.

Compound `C=CCC(OC(C)=O)[C@@H]1[C@@H](N(Cc2cc3ccccc3o2)C(=O)c2cccc3ccccc23)c2cc(OCCCO)ccc2N1C(=O)c1ccc2ccccc2n1` (some centres undefined) returned a composite z-score of 0.193.

As for `CCOC(=O)C[C@H]1[C@H](OC(=O)c2ccccc2-c2ccccc2)[C@@H](NC(=O)C2CCCCC2)c2cc(OCCCO)ccc2N1C(=O)c1ccc2ccccc2n1`, the composite z-score came to 1.31.

With `O=C1C2C=CC(C(O)C3CCCCC3)N(n3cnnc3)C2C(=O)N1Cc1ccccc1` (centres undefined), the composite z-score was 1.45.

For the compound `C=CCOC(=O)[C@@H]1[C@H]2C(=O)O[C@H](c3ccccc3)[C@H](c3ccccc3)N2[C@H](c2ccc(OCCOC(=O)[C@H]3C[C@H]4C(=O)N[C@@H](CCCCN(C)C)C(=O)N4[C@H]3c3ccc(O)cc3)cc2)[C@@]12C(=O)Nc1ccc(I)cc12`, the composite z-score was 1.06.

Compound `O=C1C[C@]2(c3ccc([N+](=O)[O-])cc3)C(=O)N(C3CC3)c3cc(CO)ccc3[C@H]2N1C1CCCCC1` yielded a composite z-score of 0.481.

On to `CN(C)CCCNC(=O)[C@@]1(Cc2ccccc2I)c2ccccc2C(=O)N(C2CCCCC2)[C@H]1c1ccc(CO)cc1`, for which the composite z-score was determined as 0.664.

Turning to `C=CCC(OC(C)=O)[C@@H]1[C@@H](N(Cc2cccc3ccccc23)C(=O)c2ccc(-c3ccccc3)cc2)c2cc(OCCCO)ccc2N1C(=O)Cc1ccc2ccccc2c1` (some centres undefined), the composite z-score was -0.515.

As for `COc1cc(C(O)C2C=CC3C(=O)N(c4ccccc4)C(=O)C3N2Nc2ccccc2F)cc(OC)c1OC` (centres undefined), the composite z-score turned out to be 1.48.

Compound `C=CCN1C(=O)[C@@]2(O[C@@H](CCn3cc([C@H](O)c4ccccc4)nn3)[C@H]([Si](C)(C)c3ccc(OC)cc3)[C@H]2C)c2cc(N3C(=O)c4cccc5cccc3c45)ccc21` showed a composite z-score of -0.18.

With `COC(=O)[C@H](Cc1ccc(O)cc1)N[C@@H](/C=C/C1CC1)[C@H](O)Cc1ccccc1`, the composite z-score was -0.367.

`COc1ccc([Si](C)(C)[C@@H]2[C@@H](CC(=O)N3CCC[C@H]3CO)O[C@]3(C(=O)N(Cc4cccc(N5CCCCC5=O)c4)c4ccccc43)[C@H]2C)cc1` had a composite z-score of 0.845.

The compound `O=C1C[C@@](C(=O)O)(c2ccc([N+](=O)[O-])cc2)[C@@H](c2ccc(CO)cc2)N1C1CCCCC1` gave a composite z-score of 1.45.

`CCOC(=O)c1cn(C[C@H](Cc2ccccc2)NC(=O)N[C@H](CO)CCc2oc(C(C)=O)c(C(=O)OC)c2C(=O)OC)nn1` registered a composite z-score of 1.39.

For `NCCCCCCNC(=O)[C@@H]1C[C@@H]2C(=O)N3CCC[C@H]3C(=O)N2[C@@H]1c1cccc(OCCO)c1`, the composite z-score was -0.0954.

`COCCOC(=O)N1C(=O)[C@@]2(c3cc(C#CCCO)ccc31)[C@H](C(N)=O)[C@H]1C(=O)O[C@H](c3ccccc3)[C@H](c3ccccc3)N1[C@@H]2c1ccccc1OCCO` came in with a composite z-score of 0.99.

These data come from PubChem BioAssay.
